About 83,000 compounds went through this panel and 20% of them were active in at least one assay; those are over-represented in the sample as a whole.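 In brief: 96-well plates, 48 h treatment, single concentration, percent growth endpoint.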 A number with no mark means an inactive call. Active and inactive are the calls of the source.
System: NCI-H522 lung
Assay: NCI-60 one-dose screen, 48 h (100 = growth as untreated, 0 = no growth, -100 = all killed)
Details: 10 µM unless noted
Experimental: Growth inhibition of the NCI-H522 human Non-Small Cell Lung tumor cell line is measured as a screen for anti-cancer activity. Cells are grown in 96 well plates and exposed to the test compound for 48 hours. Compounds are tested at a single concentration, which is 10^-5 M for most compounds. The reported endpoint is percent growth (GI% or GIPRCNT), where numbers from 0 - 100% represent growth inhibition, and numbers from -100% - 0 represent cell death. For example, a value of 40 represents 60% growth inhibition. A value of 0 means no net growth occurred over the course of the experiment. A value of -40 indicates 40% of cells at the beginning of the experiment died by the end of the experiment. A value of -100 means all cells are dead at the end of the experiment.
NCI-60 Human Tumor Cell Lines Screen was performed using the standard one-dose NCI protocol, which is described in more detail at https://dtp.cancer.gov/discovery_development/nci-60/default.htm.
Compounds with GIPRCNT values below 10 were considered active. Activity score was based on GIPRCNT using the following formula: […]
Score is 0 for GIPRCNT values of 100 or above, 50 for GIPRCNT values of 0, and 100 for GIPRCNT values of -100.

Row | Structure (SMILES) | growth
1 | COc1ccc(-c2nnc(-c3ccc4c(c3)nc(-c3ccccc3)n4C3CCCCC3)o2)cc1 | 17.6%
2 | C=C(C)[C@@H]1CC[C@@]2(C(=O)O)CC[C@]3(C)C(CCC4[C@@]5(C)CCC(OS(=O)(=O)c6ccccc6)C(C)(C)C5CC[C@]43C)C12 (stereo not given in full) | 32.5%
3 | N#Cc1c(Oc2ccc([N+](=O)[O-])cc2)nc2sc3cc(Cl)ccc3n2c1=N | 93.7%
4 | N#C/C(=C\c1ccc2c(c1)OCO2)n1nnc2ccccc21 | 14%
5 | c1ccc2[nH]c(SSc3nc4ncncc4[nH]3)nc2c1 | 35.6%
6 | O=[N+]([O-])c1cccc(/C=C/c2ccccn2)c1 | 72.1%
7 | CCNCCNc1cc(C2CCCC2)c(C#N)c2nc3ccccc3n12 | 6.72% (active)
8 | N=c1ccn2c(n1)OC1C(O)C(CO)OC12 (stereo not given) | 35.9%
9 | O=C1N(c2ccccc2)C(=S)N[C@]12[C@H](c1ccccc1)C1CCCN1[C@]21C(=O)NC2C=CC(Cl)=C[C@H]21 (stereo not given in full) | 61.8%
10 | CC(C)n1nc(C#Cc2cccc3cc(-c4cccc(C(F)(F)F)c4)ncc23)c2c(N)ncnc21 | 43.7%
11 | COc1ccc(OC)c(/C=C2\COc3ccc(O)cc3C2=O)c1 | 38%
12 | C=C1C(=O)O[C@H]2[C@H]1CC/C(COC(=O)NCc1ccc(Cn3c(=O)sn(CCCCl)c3=O)cc1)=C\CC[C@@]1(C)O[C@@H]21 | -89.7% (active)
13 | NC(=S)N/N=C/C(=O)O | 96.8%
14 | CN1CCN(c2ccc(Nc3ncc(Cl)c(NC[C@@H]4CCCO4)n3)cc2)CC1 | 25.6%
15 | COc1cc2cc(Oc3ccc(NC(=O)Nc4cc(C(F)(F)F)cc(C(F)(F)F)c4)cc3)c(C)nc2cc1OCCN1CCCCC1 | -53% (active)
16 | NC(N)=N/N=C(/c1ccccc1)c1ccc(N)cc1 | 88.5%
17 | CCC(O)(C(c1ccccc1)c1ccccn1)C(c1ccccc1)c1ccccn1 (stereo not given) | 102%
18 | Cc1ccc(C)c2c1C(=O)OC2=O | 80.8%
19 | C=C1C(=O)O[C@H]2[C@H]1CC/C(C(=O)NCCCCCCCCNC(=O)/C1=C/CC[C@@]3(C)O[C@H]3[C@H]3OC(=O)C(=C)[C@@H]3CC1)=C\CC[C@@]1(C)O[C@@H]21 | -64.5% (active)
20 | CCOC(=O)Cc1csc2nc(-c3ccccc3)nn12 | 103%

Row | Structure (SMILES) | growth
21 | C=CCOc1cccc(/C=C2\SC(=Nc3ccc(O)cc3)NC2=O)c1 | -10.9% (active)
22 | COC(=O)[C@]12CC[C@@H](C)[C@H](C)[C@@H]1C1=CC[C@@H]3[C@@]4(C)C(C=O)=C[C@@](C)(CO)C4=CC[C@@]3(C)[C@]1(C)CC2 | 28.1%
23 | CCCc1nc2ccccn2c1Nc1ccc(C(=O)NO)cc1 | 64.9%
24 | COc1cc2c(cc1OC)-c1ccc3cc4c(cc3c1N(CCN1CCCC1)C2)OCO4 | -39.7% (active)
25 | COc1ccc(Nc2ncc(Br)c(NCCCNC(=O)C3CCC3)n2)cc1 | 50.1%
26 | COc1cc2ccccc2cc1C(=O)NC(=S)Nc1ccc(-c2nc3ccccc3[nH]2)cc1 | 89.6%
27 | COc1cc(CNC(=O)/C=C/C=C/c2ccc3c(c2)OCO3)ccc1OCc1cn(-c2ccc(Cl)c(Cl)c2)nn1 | 5.67% (active)
28 | CC(c1ccc(-n2cccn2)cc1)c1cnc(N2CCc3ccc(C(N)=O)cc3C2)s1 (stereo not given) | 41%
29 | CCNCCNc1cc(-c2ccc(Cl)cc2)c(C#N)c2nc3ccccc3n12 | -41.7% (active)
30 | C[C@H]1[C@H]2C3=CC[C@@H]4[C@@]5(C)C/C(=C/c6ccncc6)C(=O)C(C)(C)[C@@H]5CC[C@@]4(C)[C@]3(C)CC[C@@]2(C(=O)N2CCN(C)CC2)CC[C@@H]1C | 70%
31 | Cn1cc(-c2ccc3nc(-c4ccc(CC(=O)Nc5cc(C(C)(C)C)no5)cc4)cnc3c2)cn1 | 26.6% [30 µM]
32 | CN(C)c1ccc(C#Cc2c(F)cccc2Cl)cc1 | 65.1%
33 | CC(=O)Nc1nccs1 | 87%
34 | C[N+](C)(C)CCOC(OCC[N+](C)(C)C)(c1ccccc1)c1ccccc1 | 93%
35 | Cc1c2c(cn1Cc1ccccc1)CCc1cn(C)nc1-2 | 78.3%
36 | C=C(C)[C@@H]1CC[C@]2(C(=O)NCC(=O)O)CC[C@]3(C)[C@H](CC[C@@H]4[C@@]5(C)Cc6c([nH]c7ccccc67)C(C)(C)[C@@H]5CC[C@]43C)[C@@H]12 | 41.9%
37 | Cc1[nH]c(-c2nc3ccccc3[nH]2)c(C)c1C(=O)N1CCOCC1 | 91%
38 | COc1ccc(Oc2nc(Nc3ccc(N4CCOCC4)nc3)ncc2NC(=O)c2cc(OC)cc(OC)c2)cc1 | 52.1%
39 | N#C/C(=C\c1ccc(Br)cc1)n1nnc2ccccc21 | -6.64% (active)
40 | CCOc1cc(N)ccc1C(=O)NCCCN(CC)CC | 98.2%
